# From PubChem
# KCNQ2 pot: potentiators of rat KCNQ2 potassium channel | actives 0.54% (n = 310,000) | Potassium voltage-gated channel subfamily KQT member 2 (Rattus norvegicus), O88943 | CHO-K1 KCNQ2, FluxOR thallium flux fluorescence; active compounds read high | B-score at 10 µM;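 active = fluorescence ratio B-score at least 3 SD of library B-scores, with initial fluorescence B-score within 3 of them, cut at about 5.3 in these data; same plate scores as AID 2156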;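 also: B-score of peak minus minimum over baseline fluorescence ratio after K+ and Tl+ stimulus; positive B-score means potentiation of KCNQ2 with more thallium influx and brighter signal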
# Target sequence (O88943 whole entry, looked up): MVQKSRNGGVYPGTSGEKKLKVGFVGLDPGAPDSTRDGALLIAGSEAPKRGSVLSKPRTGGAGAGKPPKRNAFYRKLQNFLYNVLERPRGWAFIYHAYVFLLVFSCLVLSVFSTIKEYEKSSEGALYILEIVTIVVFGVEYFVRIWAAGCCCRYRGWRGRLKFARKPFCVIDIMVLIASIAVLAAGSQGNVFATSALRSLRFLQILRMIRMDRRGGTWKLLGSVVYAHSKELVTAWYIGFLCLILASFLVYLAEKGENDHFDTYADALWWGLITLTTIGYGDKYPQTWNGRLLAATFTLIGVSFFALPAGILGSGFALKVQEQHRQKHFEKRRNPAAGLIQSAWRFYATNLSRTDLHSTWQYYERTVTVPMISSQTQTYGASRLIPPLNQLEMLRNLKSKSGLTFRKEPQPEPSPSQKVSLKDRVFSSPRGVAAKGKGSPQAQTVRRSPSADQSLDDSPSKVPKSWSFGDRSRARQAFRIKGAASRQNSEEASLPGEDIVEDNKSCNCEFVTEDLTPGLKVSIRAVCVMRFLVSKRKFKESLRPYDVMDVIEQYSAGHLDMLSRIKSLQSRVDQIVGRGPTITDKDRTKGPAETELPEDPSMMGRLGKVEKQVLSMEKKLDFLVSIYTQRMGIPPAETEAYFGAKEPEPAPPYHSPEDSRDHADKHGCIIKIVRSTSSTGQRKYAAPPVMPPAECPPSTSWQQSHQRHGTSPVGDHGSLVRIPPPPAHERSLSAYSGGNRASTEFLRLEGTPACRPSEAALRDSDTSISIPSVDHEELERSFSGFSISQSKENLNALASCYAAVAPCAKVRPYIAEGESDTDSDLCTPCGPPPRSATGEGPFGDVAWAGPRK
# KCNQ2 block: rat KCNQ2 potassium channel inhibitors, primary screen, cell-based, CHO-K1, FluxOR thallium flux, B-score; Potassium voltage-gated channel subfamily KQT member 2 (Rattus norvegicus), O88943; 20 min; active compounds read low; B-score at 10 µM; actives 1.1% (n = 310,000); AID 2156, 2009;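 active = fluorescence ratio B-score at most minus 3 library SDs, with starting brightness B-score within 2 library SDs, cut at about -5.5 in these data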
# * marks the source's active call; other numbers are inactive results; i = inactive; . = no result shown. The list is not random: actives were taken first. Their share in the collection is about 1.6%.
SMILES,KCNQ2 pot,KCNQ2 block
COc1ccccc1NC(=O)c1ccc2nc(-c3ccccc3)c(-c3ccccc3)nc2c1,-7.1,-7.1*
CC1(c2ccccc2)CC(C)(C)N2C(=O)Cc3cccc1c32 (stereo not drawn),-7.7,-7.7*
Cc1ccc2c(c1)N(C(=O)CCC(=O)N1CCN(c3cccc(C)c3C)CC1)CCO2,-5.7,-5.7*
COc1ccc(-n2nnnc2SCC(=O)Nc2cccc(O)c2)cc1,1.1,i
O=C(Nc1csnn1)c1csnn1,.,i
O=C(CNC(=O)c1ccc2c(c1)OCO2)N/N=C/c1cc(Br)ccc1O,.,i
CCc1nc(N2CCCCC2C)c2oc3ccccc3c2n1 (stereo not drawn),-7.5,-7.5*
Cc1ccccc1CS(=O)(=O)c1nnc([C@H](CC(C)C)NC(=O)OC(C)(C)C)o1,-5.6,-5.6*
CCCCNC(=S)Nc1ccc([N+](=O)[O-])cc1,12*,i
COc1ccc(C=C(c2nc3ccccc3s2)c2nc3ccccc3s2)cc1O,.,i
O=c1ccc2cc3c([nH]c4ccc(Br)cc43)oc-2c1O,9.7*,i
COc1ccc(Cl)cc1NC(=O)C/C(C)=N/NC(=O)C(=O)NCc1ccccc1,.,i
OC(CNCc1ccccn1)c1ccccc1 (stereo not drawn),0.24,i
CC1COC(C)(CC(=O)NN2C(=O)c3ccccc3C2=O)O1 (stereo not drawn),.,i
CC(Nc1ncnc2ccccc12)c1ccccc1 (stereo not drawn),2.4,i
CCOC(=O)Cc1csc(NC(=S)NC(=O)c2ccccc2Br)n1,9.6*,i
Cc1ccc(C)c(N2CCN(S(=O)(=O)c3c(C(=O)N4CCCCC4)c(C)n(C)c3C)CC2)c1,.,i
CSc1nc(Cl)cc(Nc2ccccc2N)n1,-6,-6*
CCCCN(C)C(=O)c1oc2ccc(S(=O)(=O)N3CCCCCC3)cc2c1C,-5.6,-5.6*
CCOC(=O)CN1C(=O)C(C)(C)Oc2ccc(C(=O)Nc3ccccc3OC)cc21,-6.5,-6.5*
CC1Sc2ccc(S(=O)(=O)CCC(=O)NC3CCCCC3C)cc2NC1=O (stereo not drawn),0.35,i
Cc1c(C(=O)N(C)Cc2ccc(OC(F)F)cc2)oc2ccccc12,.,i
Cc1[nH]c(C)c(S(=O)(=O)N2CCN(c3cccc(Cl)c3)CC2)c1C(=O)N1CCCCC1,.,i
CCN(CC)c1ccc(N2C(=NC(=O)C3CC3)SC3CS(=O)(=O)CC32)cc1 (stereo not drawn),0.41,i
CCn1cc(C2=NC(C)CO2)c2ccccc21 (stereo not drawn),0.41,i
SMILES,KCNQ2 pot,KCNQ2 block
COc1ccccc1Nc1nc(-c2cccc([N+](=O)[O-])c2)cs1,1.6,i
COc1cccc(C(=O)NC(C)c2ccc(-c3ccccc3)cc2)c1OC (stereo not drawn),-6,-6*
Cc1c(C(=O)NC(=S)Nc2ccc(N3CCOCC3)cc2)cccc1[N+](=O)[O-],.,i
O=C(CSc1nc(N2CCOCC2)nc(N2CCOCC2)n1)Nc1cccc(C(F)(F)F)c1,3.3,i
Cc1nc(C(F)(F)F)ccc1C(=O)Nc1ccccc1N1CCOCC1,0.47,i
Cc1ccc(NC(=S)Nc2cccc(-c3n[nH]c(=S)o3)c2)cc1,1.2,i
Cc1cc(C)n(-c2nc3ccccc3c(=O)n2OCc2ccc(F)cc2)n1,.,i
CC(Oc1ccc(F)cc1)C(=O)Nc1cccc(-c2nn[nH]n2)c1 (stereo not drawn),.,i
O=C(CSc1cn[nH]n1)Nc1ccc(Cl)cc1Cl,.,i
CCN(CC(=O)Nc1c(F)cccc1F)C(=O)Cc1csc(-c2ccc(OC)c(OC)c2)n1,.,i
COc1cccc(C(=O)NNC(=O)C(=O)Nc2ccc(C)c(Cl)c2)c1,4.9,i
COc1ccc(C(=O)NCc2nnc(SCC(=O)Nc3cc(C)on3)o2)cc1OC,.,i
CCOC(=O)N1CCN(C2CCCN(C(=O)c3cccc(Cl)c3)C2)CC1 (stereo not drawn),0.03,i
CCC(=NCc1ccccc1)c1c(C(F)(F)F)[nH]n(-c2nc3ccccc3s2)c1=O,.,i
Cc1oc(-c2ccc(Cl)cc2)nc1CS(=O)CC(=O)NCc1ccccn1 (stereo not drawn),0.72,i
CN(C)S(=O)(=O)c1ccc(Cl)c(NC(=O)COC(=O)/C=C/c2ccco2)c1,.,i
COc1ccc(CCNC/C=C/c2ccccc2)cc1,0.37,i
Cc1ccc(SCC(=O)N(C)CC(=O)Nc2cccc(F)c2)c(C)c1,.,i
COc1ccc(NC(=O)c2c[nH]n3c(=O)cc(C4CCN(C(=O)OC(C)(C)C)CC4)nc23)cc1Cl,6.3*,i
CCCCCc1nnc(NC(=O)CN2C(=O)C3CCCCC3C2=O)s1 (stereo not drawn),.,i
CC(=O)c1ccc(N(C(=O)Cc2c[nH]c3ccccc23)C(C(=O)NC2CCCCC2)c2cccs2)cc1 (stereo not drawn),.,i
CC1(C)C(=O)OC(C(=O)c2ccccc2)C(C)(C)C1=O (stereo not drawn),.,i
CC(C)Cc1nnc(NC(=O)CCC(=O)NCc2ccccc2Cl)s1,1.3,i
Cc1cc(C)c2nc(-c3cccnc3)cc(C(=O)NC(C)c3cnn(C)c3C)c2c1 (stereo not drawn),-8,-8*
CCOc1ccc(-c2c(C(=O)N/N=C/c3cccnc3)nnn2-c2nonc2N)cc1,1,i
SMILES,KCNQ2 pot,KCNQ2 block
O=C(NC1CCCCC1)C(c1ccc(F)cc1)N(C(=O)c1csnn1)C1CCCC1 (stereo not drawn),.,i
COc1cccc(N2CCN(C(=O)c3oc4ccccc4c3NC(=O)Cc3ccc(OC)c(OC)c3)CC2)c1,.,i
CSc1nc(-c2ccc(C)cc2)[nH]c1S(=O)(=O)c1ccccc1,.,i
COc1cc(C(CC(=O)Nc2cccc(C)n2)N2Cc3ccccc3C2=O)cc(OC)c1OC (stereo not drawn),0.07,i
CC1CCC(C(C)C)C(OC(=O)Cn2c(-c3ccc(Br)cc3)[n+](C)c3ccccc32)C1 (stereo not drawn),-5.6,-5.6*
CCCCn1c(N)c(N(CCOC)C(=O)c2oc3ccc(OCC)cc3c2C)c(=O)[nH]c1=O,1.2,i
O=[N+]([O-])c1cccnc1S(=O)(=O)c1ccccc1,.,i
COc1ccccc1OCC(=O)NCCSCc1cccc(Cl)c1,-6.4,-6.4*
COc1cccc(/C=N/N2CCN(c3ccccc3OC)CC2)c1,-5.5,-5.5*
CCOc1ccc(NS(=O)(=O)c2ccc(C(=O)N3CCC3)cc2)cc1,0.29,i
CC(=O)c1cccc(OCc2cc(C(=O)NC3CCN(Cc4ccccc4)CC3)no2)c1,6.3*,i
COc1ccccc1Nc1nc(N)nc(CN2CCN(c3ccccc3F)CC2)n1,3,i
O=C(CN(Cc1ccco1)S(=O)(=O)c1cccs1)Nc1ccccc1C(F)(F)F,-7,-7*
O=C(CSc1nnc(COc2ccc(F)cc2)o1)N1c2ccccc2CCc2ccccc21,-6.6,-6.6*
Cn1c(N2CCN(C(c3ccccc3)c3ccccc3)CC2)nc2ccccc21,-12,-12*
O=C(c1ccc(OCCN2CCCCC2)cc1)c1c(-c2ccc(O)cc2)sc2cc(O)ccc12,-6,-6*
